Assay results published in PubChem BioAssay (Tox21).
Inconclusive results are not listed. A call without a number means that no potency is given here. A number with no mark means an inactive call. The source made the active and inactive calls. The call rests on the fitted dose curve; in most records, active means well fitted cell-killing curve with a large enough effect in the repeat runs; inconclusive means weak or mixed curves, or effect the other way; inactive means flat fitted curve, though single readings scatter.

How the values were obtained:
[1] = cAMP Responsive Elements (CRE) small molecule antagonists, cell-based qHTS assay: qHTS cell viability counter screen (AID 2060913); conditions: CRE-bla HEK293T viability, CellTiter-Glo luminescence, 5 h; series mostly up to 92.4 µM; further: nearly all actives have a fitted effect of over 40% in size
Outline: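 Steps: cells plated and held 18 hrs at 37 C/5% CO2; compounds and NKH477 (0.25 uM final) added; 3 hrs incubation; reporter substrate read; CellTiter-Glo added to measure cytotoxicity by luminescence.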

[2] = cAMP Responsive Elements (CRE) small molecule agonists, cell-based qHTS assay: qHTS cell viability counter screen (AID 2060914); conditions: CRE-bla HEK293T viability, CellTiter-Glo luminescence, 5 h; series mostly up to 92.4 µM;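 further: viability read after 3 h of compound exposure; nearly all actives have a fitted effect of over 50% in size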
Outline: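 CRE-bla HEK293T cells in 10% dialyzed FBS medium were exposed to compounds for 3 h at 37C after 18 h plating. CellTiter-Glo was then added in the same wells, and luminescence was read after 30 min at room temperature.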

Row | Compound | Potency [1] | Potency [2] | viability change, negative = cytotoxic [1] | activity change, negative = cytotoxicity [2]
1 | C=CC(C)(CCC=C(C)C)OC(=O)CC (centres undefined) | inactive | inactive |  | 
2 | COc1nc(C)nc(NC(=O)NS(=O)(=O)c2ccccc2OCCCl)n1 | inactive | inactive |  | 
3 | O=C(O)CCCCCCCCCCCC(=O)O | inactive | inactive |  | 
4 | CC1=C(C(=O)O)N2C(=O)[C@@H](NC(=O)[C@H](N)c3ccccc3)[C@H]2SC1 | inactive | inactive |  | 
5 | Nc1nc(-c2ccccc2)cs1 | inactive | inactive |  | 
6 | CCCCCCCCS(=O)(=O)Cl | inactive | inactive |  | 
7 | CCOC(=O)CC(CC(=O)OCC)(OC(C)=O)C(=O)OCC | inactive | inactive |  | 
8 | CN1CCN(c2cc3c(nn2)Oc2ccccc2N3C)CC1 |  |  | 4.41% [at 18.9 µM] | 1.04% [at 18.9 µM]
9 | CC(C)=CCC/C(C)=C/C=N/O | inactive | inactive |  | 
10 | [O-][n+]1cccc(/C(Cl)=N/OC[C@@H](O)CN2CCCCC2)c1 | inactive | inactive |  | 
11 | CCCCCCCCCCCCCCCC(=O)OCC | inactive | inactive |  | 
12 | O=C(O)c1[nH]n(-c2ccc(S(=O)(=O)O)cc2)c(=O)c1N=Nc1ccc(S(=O)(=O)O)cc1 | inactive | inactive |  | 
13 | CCC1NC(=O)c2cc(S(N)(=O)=O)c(Cl)cc2N1 (centres undefined) | inactive | inactive |  | 
14 | CCCCCCCC/C=C\CCCCCCCC(=O)OCC | inactive | inactive |  | 
15 | NC(=O)c1ccncc1 | inactive | inactive |  | 
16 | CCN1CCCC1CN (centres undefined) | inactive | inactive |  | 
17 | C=C1C(=C/C=C2\CCC[C@]3(C)[C@@H]([C@H](C)/C=C/[C@@H](O)C4CC4)CC[C@@H]23)C[C@@H](O)C[C@@H]1O | inactive | inactive |  | 
18 | Cc1cccc(C)c1OCC(=O)N[C@@H](Cc1ccccc1)[C@@H](O)C[C@H](Cc1ccccc1)NC(=O)[C@H](C(C)C)N1CCCNC1=O | inactive | inactive |  | 
19 | CN(C)CCOCCO | inactive | inactive |  | 
20 | C=CC(=O)NCOCCCC | inactive | inactive |  | 
21 | Cc1ccc2oc(=O)ccc2c1 | inactive | inactive |  | 
22 | CC1(C)CO[C@@H](CC(=O)O)CN1 | inactive | inactive |  | 
23 | NC(=O)c1ccccc1Cl | inactive | inactive |  | 
24 | CCOc1ccc(O)cc1 | inactive | inactive |  | 
25 | NS(=O)(=O)c1cc(C(=O)O)cc(N2CCCC2)c1Oc1ccccc1 | inactive | inactive |  | 
26 | CCCC(C)C | inactive | inactive |  | 

Row | Compound | Potency [1] | Potency [2] | viability change, negative = cytotoxic [1] | activity change, negative = cytotoxicity [2]
27 | Oc1cccc2[nH]ccc12 | inactive | inactive |  | 
28 | CC(=O)c1ccccn1 | inactive | inactive |  | 
29 | Oc1ccc2ccccc2c1 | inactive | inactive |  | 
30 | O=c1cc(-c2ccccc2)oc2ccccc12 | inactive | inactive |  | 
31 | O=c1c(-c2ccc(O)cc2)coc2cc(O)ccc12 | inactive | inactive |  | 
32 | CC(C)CC(O)Cc1ccccc1 (centres undefined) | inactive | inactive |  | 
33 | CCCCCCCCN1CCCC1=O | inactive | inactive |  | 
34 | CCCCNS(=O)(=O)c1ccc(C)cc1 | inactive | inactive |  | 
35 | CCCCCCCCCCCCCCCCC(C(=O)O)C(O)(CC(=O)O)C(=O)O (centres undefined) | inactive | inactive |  | 
36 | CCOC(=O)C1=NN(c2ccccc2)C(=O)C1 | inactive | inactive |  | 
37 | CCCCCO | inactive | inactive |  | 
38 | COCCCOCCCOC | inactive | inactive |  | 
39 | COCCOC[C@H](CC1(C(=O)NC2CCC(C(=O)O)CC2)CCCC1)C(=O)Oc1ccc2c(c1)CCC2 (some centres undefined) | inactive | inactive |  | 
40 | CCc1c(C)cc(N)c(CC)c1N | inactive | inactive |  | 
41 | CCCC1O[C@@H]2C[C@H]3[C@@H]4CCC5=CC(=O)C=C[C@]5(C)[C@H]4[C@@H](O)C[C@]3(C)[C@]2(C(=O)CO)O1 (some centres undefined) | inactive | inactive |  | 
42 | COC(=O)C1=C(C)NC(C)=C(C(=O)OC(C)(C)CN(C)CCC(c2ccccc2)c2ccccc2)C1c1cccc([N+](=O)[O-])c1 (centres undefined) | inactive | inactive |  | 
43 | CCCCOCCOCCOCCOCCO | inactive | inactive |  | 
44 | ClC(Cl)(Cl)c1ccc(C(Cl)(Cl)Cl)cc1 | inactive | inactive |  | 
45 | CC(=O)SCC(CC(=O)c1ccc(C)cc1)C(=O)O (centres undefined) | inactive | inactive |  | 
46 | CCCCCOC(=O)COc1cc(N2C(=O)C3=C(CCCC3)C2=O)c(F)cc1Cl | inactive | inactive |  | 
47 | O=C(O)c1ccc(Cl)c(Cl)c1 | inactive | inactive |  | 
48 | Nc1ccc(N=Nc2ccccc2)c(N)c1 | inactive | inactive |  | 
49 | c1cc(N(CC2CO2)CC2CO2)ccc1OCC1CO1 (centres undefined) | inactive | inactive |  | 
50 | NCCN1CCOCC1 | inactive | inactive |  | 
51 | Nc1ccc2ccccc2c1S(=O)(=O)O | inactive | inactive |  | 
52 | O=C1c2cccc3c2[C@H](CCC3)CN1[C@@H]1CN2CCC1CC2 | inactive | inactive |  | 
